Structures are written as SMILES. The campaign covered roughly 410,000 compounds. About 18,000 (4.4%) were called active. Roughly 7% stayed inconclusive and do not appear here. Cut-off read from the data, not from the text of the source: active = activity change below about -60%; inconclusive = no clear call, values can overlap the other calls; inactive = above about -39%. What follows is part of a selection rich in actives, with near analogues and random picks from the rest.
% is set by controls: 0 for no effect and ±100 for the full control effect.

This experiment in a line: qHTS Assay for inhibitors of the human cytomegalovirus (HCMV). The conditions noted are these: HFF cells, HCMV-luciferase reporter, 72 h; at 57.5 µM; hits give low values. From the text: NCGC Assay Overview: Infection with human cytomegalovirus (HCMV) continues to pose significant threats for pregnant women and immunocompromised hosts. HCMV causes serious morbidity and mortality in transplant recipients, and congenital HCMV is the leading infectious cause of mental retardation and deafness in children. In the 1990s, the annual costs associated with the disease burden of congenital CMV were estimated at around $2 billion. A HCMV vaccine is not available yet and HCMV therapies result in intolerable side effects and emergence of drug resistant viruses. […] Towards this goal we have developed and characterized a luciferase HCMV reporter that was initially used in 96 well plates and then optimized to 1536-well plates for utilization in screening of the MLSMR collection, the NGCG diversity collection and the NCGC Pharmaceutical Collection of approved and investigational drugs.
NCGC Assay Protocol Summary:
This is a cell-based assay for HCMV inhibition in HFFs cells. The screening used 2 compound doses and the HCMV-luciferase at MOI of 1 PFU/cell. Cells were treated and infected with HCMV. At 72 h post infection cell lysates were collected and luciferase activity was determined using the Glomax-Multi + Detection System (Promega, Madison, WI). Data were normalized to the controls for basal activity (buffer only) and known HCMV inhibitors Salinmoycin.
1536-well assay protocol for the assay:
(1) Add 3 ul CMV/HFF cell culture. 1000 cells/well in DMEM nirmal media.
(2) Incubate 16 hr at 37C.
(3) Add 23 nl control compound, 10uM of Salinomycin.
(4) Add 23 nl compounds in DMSO solution.
(5) Add 3 ul CMV suspension. Final 1 puf/ul, Virus stock 2000pfu/ul
(6) Incubate 72 hrs at 37C.
(7) Add 4 ul OneGlo Luc Reagent.
(8) Incubate 5 min at room temperature.
For the compound `Cc1cc(Cl)ccc1C(=O)C1CCCN(C(=O)c2nonc2C)C1` (stereo unspecified), the activity change, negative = inhibition was -27.9% (inactive).

Consider `CC1=C(C(=O)N(C)C)CC(CC(=O)NCCc2ccccn2)C(=O)N1CCC1=CCCCC1` (stereo unspecified), for which the activity change, negative = inhibition was 8.56% (inactive). For `Cc1cc(C(=O)COc2ccccc2[N+](=O)[O-])c(C)n1-c1cccc(S(=O)(=O)N2CCOCC2)c1` the value was -89.3% (active); for `COc1ccc(C)cc1NC(=O)COCc1cc(-c2cccs2)on1`, -10.8% (inactive); for `O=C(C1COc2ccccc2O1)N(Cc1cccnc1)c1nc2c(F)cc(F)cc2s1` (stereo unspecified), 0% (inactive). For `COc1ccc(NC(=O)/C(N=Nc2cccc(S(=O)(=O)Nc3ccc(SC(F)F)cc3)c2)=C(\C)O)cc1` the value was -70.6% (active); for `CC(C)(C)C(=O)COC(=O)c1cc(S(=O)(=O)N2CCCCC2)ccc1N1CCOCC1`, -11.9% (inactive); for `CCCn1c2ccccc2c2cnn(CC(=O)NCCCOC(C)C)c(=O)c21`, -18.7% (inactive).

For the compound `COc1ccc(Nc2cc(C)nc(-n3nc(C)cc3C)n2)cc1`, the activity change, negative = inhibition was -84.3% (active). Next, `Cc1ccc(NC(=O)N[C@H]2CC[C@@]34CCCN3C(=O)CCC[C@H]4C2Cc2ccccc2)cc1` (stereo partly specified): 26.8% (inactive). Next, `CC1=Nc2cc(C(=O)NCc3ccc(C)cc3)ccc2Sc2ccc(Cl)cc21`: -34.6% (inactive); `COc1ccc(C)cc1NC(=O)CN1c2cccc3cccc(c23)S1(=O)=O`: -63.9% (active). For `CCC(CC)c1nnc(NC(=O)C2=COCCO2)s1`, the activity change, negative = inhibition is -1.99% (inactive).

Regarding `CCC1(C)CC(=O)c2c(ccc3oc(C(=O)Nc4ccc(C(C)=O)cc4)c(C)c23)O1` (stereo unspecified), the activity change, negative = inhibition is -8.87% (inactive).

As to `CN(Cc1cccs1)C(=O)Cc1c[nH]c2ccccc12`, the activity change, negative = inhibition was 26% (inactive).

On to `Clc1cccc(Cl)c1Cl`, for which the activity change, negative = inhibition was -15.9% (inactive). Next, `Cc1ccc(OCc2nc(C#N)c(N3CCCC3)o2)cc1`: -14.4% (inactive); `CCOC(=O)N1CCC(NC(=O)C(NS(=O)(=O)c2ccc3c(c2)CCN3C(=O)CC)C(C)C)CC1` (stereo unspecified): 1.92% (inactive). For `CC(/C=C/c1ccco1)=N/NC(=O)C1COc2ccccc2O1` (stereo unspecified) the value was 27.4% (inactive); for `Cc1ccc(-c2cnc(NCc3ccc(C(C)C)cc3)n2C)cc1`, -37.1% (inactive). Next, `Cc1cc(C)n(CC(=O)Nc2ccc([N+](=O)[O-])cc2)n1`: -4.15% (inactive); `COc1cc(C2NC(=O)NC(c3ccccc3)=C2C(C)=O)c(Br)cc1OCC(N)=O` (stereo unspecified): -0.681% (inactive). On to `CC1CCCN(c2csc3ccc(F)cc3c2=O)C1` (stereo unspecified), for which the activity change, negative = inhibition is 20.9% (inactive). Regarding `CC1=C(c2ccc(C)c(C)c2)S(=O)(=O)NC1=NCc1ccccc1Cl`, the activity change, negative = inhibition was -23% (inactive). For `Cc1cc(O)c(C(c2ccccc2)N2CCN(c3ccccc3F)CC2)c(=O)n1Cc1ccco1` (stereo unspecified) the value was 11.6% (inactive); for `COc1cc2c(cc1OC)C(c1ccccc1Br)NC(=O)C2` (stereo unspecified), -67.4% (active); for `CC1Cc2ccccc2N1S(=O)(=O)c1cccc(C(=O)NCC(c2ccco2)N2CCCC2)c1` (stereo unspecified), -24% (inactive). Next, `COc1cccc(C(NC(C)=O)c2nc(-c3ccccc3OC)cs2)c1` (stereo unspecified): 28.9% (inactive). For `O=C(CSc1ncc(S(=O)(=O)c2ccc(Br)cc2)c(=O)[nH]1)Nc1ccc2c(c1)OCCO2`, the activity change, negative = inhibition is 3.97% (inactive). Take `COc1ccc(C2NC(=S)NC3=C2CCc2ccccc23)cc1OC` (stereo unspecified): the activity change, negative = inhibition is -13.4% (inactive). Next, `CCO/C=C1\C(=O)N(c2ccc(OCC)cc2)C(=O)c2ccccc21`: -9.21% (inactive). Next, `COC(=O)c1[nH]c2cccc(C)c2c1NC(=O)CN1CCCc2ccccc21`: 52.8% (inactive); `O=C(CCl)N(Cc1cccc([N+](=O)[O-])c1)c1cccc(Cl)c1`: -99.6% (active). For `Cc1ccc2c(C(=O)CN3CCCC3)c(C)[nH]c2c1` the value was -81.5% (active). Regarding `CCOc1ccc(N(CC(=O)NCCc2ccc(OC)cc2)S(C)(=O)=O)cc1`, the activity change, negative = inhibition is -24% (inactive).

On to `Fc1ccccc1CCNc1nnnn1-c1ccccc1`, for which the activity change, negative = inhibition is -28.9% (inactive). For `CC(=CCOc1ccc2ccc(=O)oc2c1)C1=CC(=O)C(C)(C)O1` the value was -76.5% (active); for `CCS(=O)(=O)N1CCc2cc(C(=O)NCc3ccc(C)cc3)ccc21`, -3.25% (inactive). Regarding `CC1(C(=O)OCC(=O)Nc2ncc(Cl)cc2Cl)CC1(Cl)Cl` (stereo unspecified), the activity change, negative = inhibition was -27.2% (inactive).

With `COc1ccc(CCC(=O)N2CCN(S(=O)(=O)c3ccc(OC)cc3)CC2)cc1`, the activity change, negative = inhibition was -31.5% (inactive).

For `Cc1cccnc1C(NC(=O)C1CCN(Cc2ccc(Cl)c(Cl)c2)CC1)c1ccc(Cl)cc1` (stereo unspecified), the activity change, negative = inhibition was -88.1% (active). Next, `CCOC(=O)C1CCN(C(c2ccc(F)cc2)c2sc3nc(-c4ccco4)nn3c2O)CC1` (stereo unspecified): 2.65% (inactive).

Turning to `Cc1ccc(CSc2nc3ccsc3c(=O)n2CCC(C)C)cc1`, the activity change, negative = inhibition is -15.8% (inactive). `C/C(=N\NC(=S)NC1CCCCC1)c1ccc(C)o1`: the activity change, negative = inhibition was -90.6% (active). Next, `Cc1ccnc(SCC(=O)Nc2cccc(S(=O)(=O)N3CCOCC3)c2)n1`: -25.4% (inactive); `Cc1cc(C)c(/C=C/c2onc(C)c2S(=O)(=O)N2CCC(C(=O)Nc3ccc(Cl)cc3C)CC2)c(C)c1`: -20.3% (inactive).
